Out of some 39,000 compounds screened, about 1,500 (3.8%) were called active. The full list was thinned out, with actives kept by preference.

In the assay the test system is HSkMC (human skeletal muscle cells). The experiment in a line: cytotoxicity call (relative viability < 0.9). Particulars: 10 µM.
For `C[C@@H]1CN([C@H](C)CO)C(=O)c2cc(C#CC3(O)CCCC3)cnc2O[C@@H]1CN(C)C(=O)Cc1ccncc1`, the cytotoxicity call is “inactive”. As to `C[C@H](CO)N1C[C@H](C)[C@H](CN(C)Cc2ccc(Cl)c(Cl)c2)Oc2ccc(NC(=O)Nc3ccc(F)cc3)cc2CC1=O`, the cytotoxicity call is “active”. The entry for `C[C@@H]1CN([C@H](C)CO)C(=O)Cc2cc(NC(=O)Nc3ccc(F)cc3)ccc2O[C@@H]1CN(C)Cc1ccc(Oc2ccccc2)cc1` is “active”; for `C[C@@H]1CN([C@H](C)CO)C(=O)c2cc(NC(=O)Cc3cn(C)c4ccccc34)ccc2O[C@H]1CN(C)C(=O)Nc1cccc2ccccc12` it is “active”. Consider `C[C@H]1CN([C@@H](C)CO)C(=O)c2ccccc2-c2ccccc2CO[C@H]1CN(C)Cc1ccc(C(F)(F)F)cc1`, for which the cytotoxicity call is “inactive”. In the case of `C[C@H]1CN([C@@H](C)CO)C(=O)Cc2cc(NC(=O)Nc3ccc(C(F)(F)F)cc3)ccc2O[C@H]1CN(C)Cc1ccc(Cl)c(Cl)c1`, the cytotoxicity call is “active”. Turning to `CC(C)=CCC1=C(O)C(=O)c2ccccc2C1=O`, the cytotoxicity call is “inactive”. As to `O=C(C[C@@H]1C[C@@H]2c3cc(NC(=O)NC4CCCC4)ccc3O[C@@H]2[C@@H](CO)O1)NCc1ccc(-c2ccccc2)cc1`, the cytotoxicity call is “inactive”. On to `COc1ccc(CN(C)C[C@H]2Oc3ccc(NS(C)(=O)=O)cc3C(=O)N([C@@H](C)CO)C[C@@H]2C)cc1`, for which the cytotoxicity call is “inactive”. With `O=C1CN(S(=O)(=O)Cc2ccccc2)C[C@H]2[C@@H](c3ccc(C#Cc4cccc(F)c4)cc3)[C@@H](CO)N12`, the cytotoxicity call is “inactive”.

For the compound `C[C@@H]1CN([C@H](C)CO)C(=O)c2cc(NS(=O)(=O)c3cccs3)ccc2O[C@@H]1CN(C)Cc1ccc(-c2ccccc2)cc1`, the cytotoxicity call was “active”. With `C[C@H](CO)N1C[C@H](C)[C@H](CN(C)Cc2ccc(Cl)c(Cl)c2)OCCCC[C@H](C)Oc2ccc(NC(=O)NC3CCCCC3)cc2C1=O`, the cytotoxicity call was “inactive”.

As to `CCC(=O)N(C)C[C@H]1Oc2ncc(C#C[C@@H](C)O)cc2C(=O)N([C@H](C)CO)C[C@@H]1C`, the cytotoxicity call was “inactive”. Take `CC(C)(ON=C(C(=O)NC1C(=O)N2C(C(=O)[O-])=C(C[n+]3ccccc3)CSC12)c1csc(N)n1)C(=O)O` (stereo not drawn): the cytotoxicity call was “inactive”.

On to `Cc1ccc(S(=O)(=O)Nc2ccc3c(c2)CC(=O)N([C@H](C)CO)C[C@@H](C)[C@@H](CN(C)Cc2ccc(Oc4ccccc4)cc2)O3)cc1`, for which the cytotoxicity call is “inactive”.

As for `C[C@@H]1CCCCO[C@H](CN(C)Cc2ccc(C(=O)O)cc2)[C@H](C)CN([C@@H](C)CO)C(=O)c2cc(NC(=O)Cc3ccccc3)ccc2O1`, the cytotoxicity call was “inactive”. Take `COc1ccccc1CNC(=O)C[C@H]1CC[C@H]2[C@@H](COC[C@H](O)CN2C(=O)Nc2ccc(F)cc2)O1`: the cytotoxicity call was “inactive”. On to `C[n+]1c2cc(N)ccc2cc2ccc(N)cc21.[Cl-]`, for which the cytotoxicity call is “inactive”. Regarding `O=C(C[C@H]1C[C@@H]2c3cc(NC(=O)Nc4ccc(C(F)(F)F)cc4)ccc3O[C@@H]2[C@@H](CO)O1)NCc1cc(F)ccc1F`, the cytotoxicity call is “active”. `C[C@H](CO)N1C[C@H](C)[C@@H](CN(C)C(=O)C2CCCCC2)OCCCC[C@H](C)Oc2ccc(NC(=O)Cc3ccccc3)cc2C1=O`: the cytotoxicity call is “inactive”.

On to `COc1ccc2c3c([nH]c2c1)[C@H](CO)N(Cc1ccncc1)C[C@]13CCN(CC1)Cc1ccc(cc1)-c1ccccn1`, for which the cytotoxicity call was “inactive”. Under `C[C@@H]1CCCCO[C@H](CN(C)C(=O)Nc2ccc(C(F)(F)F)cc2)[C@@H](C)CN([C@@H](C)CO)C(=O)c2cc(NC(=O)Nc3ccc(C(F)(F)F)cc3)ccc2O1` stands “inactive”; under `C=CCNC(=O)[C@H]1[C@@H]2C(=O)O[C@@H](c3ccccc3)[C@@H](c3ccccc3)N2[C@@H](c2ccc(O)cc2)[C@]12C(=O)Nc1ccc(C#Cc3ccc(OC)cc3)cc12`, “inactive”; under `C[C@H]1CN([C@@H](C)CO)C(=O)Cc2cc(NC(=O)Nc3ccc(F)cc3)ccc2O[C@@H]1CN(C)Cc1ccc(-c2ccccc2)cc1`, “inactive”. For the compound `CCCNC(=O)N(C)C[C@@H]1Oc2cc(C#Cc3cccc(F)c3)ccc2S(=O)(=O)N([C@@H](C)CO)C[C@H]1C`, the cytotoxicity call was “inactive”. Regarding `O=C1N(Cc2ccccc2)Cc2ccccc2C[C@@]12N=C(c1ccc(OCCCO)cc1)O[C@H]2c1ccccc1`, the cytotoxicity call was “active”. On to `C[C@H]1CC=CC[C@H](c2cccc(Cl)c2)NC(=O)[C@@H](Cc2ccccc2)N(C)C(=O)c2ccccc2O1`, for which the cytotoxicity call is “inactive”.

As to `C[C@@H]1CN([C@@H](C)CO)C(=O)c2cc(NC(=O)Nc3ccccc3)ccc2O[C@@H]1CN(C)C(=O)Nc1cccc2ccccc12`, the cytotoxicity call was “active”. Turning to `O=C(C[C@@H]1CC[C@@H]2[C@H](COC[C@H](O)CN2S(=O)(=O)c2ccccc2F)O1)N1CCC(Cc2ccccc2)CC1`, the cytotoxicity call is “inactive”. As to `Cc1ccc(S(=O)(=O)Nc2ccc3c(c2)C(=O)N([C@@H](C)CO)C[C@H](C)[C@@H](CN(C)C(=O)Nc2cccc4ccccc24)OCCCC[C@@H](C)O3)cc1`, the cytotoxicity call was “inactive”. The entry for `C[C@H]1CCCCO[C@@H](CN(C)Cc2ccc3c(c2)OCO3)[C@@H](C)CN([C@@H](C)CO)C(=O)c2cc(NC(=O)Nc3ccc(C(F)(F)F)cc3)ccc2O1` is “active”; for `O=C(N[C@@H](c1cccnc1)c1ccc2c(c1)OCO2)C1CCN(CCOc2ccc(Cl)cc2Cl)CC1` it is “inactive”. For `C[C@H](CO)N1C[C@H](C)[C@@H](CN(C)Cc2ccc(Cl)c(Cl)c2)OCCCC[C@H](C)Oc2ccc(NS(=O)(=O)c3ccccc3)cc2C1=O`, the cytotoxicity call was “inactive”. As to `O=C(Nc1ccc(F)cc1)N[C@@H]1C[C@@H]2O[C@@H](CO)CC[C@@H]2O[C@@H]1CCc1ccc(-c2ccccc2)cc1`, the cytotoxicity call was “inactive”.

Take `CCc1ccc(/C=C2\SC(=O)N(CCCCCCNC(=O)c3ccccc3Nc3ccc([N+](=O)[O-])c4nonc34)C2=O)cc1`: the cytotoxicity call was “active”. On to `C[C@@H]1CN([C@H](C)CO)C(=O)c2cccc(NC(=O)Nc3ccc(F)cc3)c2O[C@H]1CN(C)C(=O)Nc1ccc(C(F)(F)F)cc1`, for which the cytotoxicity call was “inactive”. Under `O=C(C[C@@H]1C[C@H]2c3cc(NC(=O)Nc4ccc(C(F)(F)F)cc4)ccc3O[C@H]2[C@H](CO)O1)NCc1cc(F)ccc1F` stands “inactive”; under `C[C@H]1CN([C@@H](C)CO)C(=O)c2cccc(NC(=O)Nc3ccc(C(F)(F)F)cc3)c2O[C@H]1CN(C)Cc1ccccc1`, “inactive”.

Source of the values: the antibiotic and cytotoxicity screens of Wong et al. (2023).
